From PubChem BioAssay (NCATS) come the findings set out here.

Results filed as inconclusive are left out. Activity calls are given as the source filed them. The call rests on the fitted dose curve; in most records, active means well fitted inhibition curve with a large enough effect; inconclusive means small, poorly fitted or top-dose-only effect; inactive means flat fitted curve, though single readings scatter.
On the % scale 0 is the no-effect control and ±100 the full control effect.

Calcium and integrin-binding protein 1 (Homo sapiens), sequence (Q99828 whole entry, looked up): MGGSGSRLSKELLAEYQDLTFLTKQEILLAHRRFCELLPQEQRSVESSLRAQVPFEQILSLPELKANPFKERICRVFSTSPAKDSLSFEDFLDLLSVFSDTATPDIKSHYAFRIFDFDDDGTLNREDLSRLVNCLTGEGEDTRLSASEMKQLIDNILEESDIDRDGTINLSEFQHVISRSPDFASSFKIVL

The target in the experiment is Calcium and integrin-binding protein 1 (Homo sapiens) (UniProt Q99828). Put plainly: Primary qHTS for Identification of Calcium Integrin Binding Protein 1 (CIB1) Competitor (AID 1508620).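 Further: GST tagged CIB1 binding a fluorescein labelled alphaIIb integrin peptide tracer; top concentration of the series differs between compounds.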 Particulars: CIB1-GST / FITC-alphaIIb peptide fluorescence polarization; series mostly up to 114 µM; activity change, negative = inhibition: at the top concentration. In short, it runs like this:
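Fluorescence polarization competition: CIB1-GST (1 uM final) preincubated with compound 15 min at room temperature, then FITC-labeled alphaIIb peptide (100 nM final) added for another 15 min. Polarization read at Ex 480/Em 540.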
For the compound `O=C1c2ccccc2NC(c2ccc(-c3ccccc3F)o2)N1O` (stereo not given), the “activity change, negative = inhibition” value is -3.76% (inactive).

On to `COc1ccc(C(=O)NCC(=O)OC(C(=O)Nc2cc(C(F)(F)F)ccc2Cl)c2ccccc2)cc1OC` (stereo not given), for which the “activity change, negative = inhibition” value is -0.549% (inactive).

On to `Cc1ccc(OCCn2c(CCNC(=O)Cc3cc(F)ccc3F)nc3ccccc32)cc1`, for which the “activity change, negative = inhibition” value was 27.4% (inactive).

For `Cc1ccc(CNc2ccc(N3CCOCC3)cc2)cc1`, the “activity change, negative = inhibition” value is -2.76% (inactive).

With `COc1ccc(NS(=O)(=O)c2ccccc2)cc1NS(=O)(=O)c1ccccc1`, the “activity change, negative = inhibition” value was -1.24% (inactive).

Regarding `O=C(Nc1ccccc1)OCc1c(-c2ccccc2)no[n+]1[O-]`, the “activity change, negative = inhibition” value is 0.45% (inactive).

As to `O=C(NCc1nnc(-c2cc3ccccc3[nH]2)o1)c1ccccc1`, the “activity change, negative = inhibition” value is -1.45% (inactive).

For `Cc1cccc(CNc2ccnc(-c3cccc4ccccc34)n2)c1`, the “activity change, negative = inhibition” value is -0.406% (inactive).

For the compound `N#Cc1ncc(C(=O)OCC(=O)NC2C3CC4CC(C3)CC2C4)cn1` (stereo not given), the “activity change, negative = inhibition” value is -3% (inactive).

Turning to `COc1ccc(C2=Nn3c(nnc3-c3ccc(OC)c(OC)c3)SC2)c(OC)c1`, the “activity change, negative = inhibition” value is 3.63% (inactive).

As to `Cc1ccc(OCCn2c(CCNC(=O)c3ccccc3C)nc3ccccc32)cc1`, the “activity change, negative = inhibition” value was 11.2% (inactive).

As for `Cc1cc(C)n2ncc(C(=O)Nc3ccncc3)c2n1`, the “activity change, negative = inhibition” value is 3.09% (inactive).

With `O=C1CCCC2=C1C(c1[nH]ncc1Cl)NC(=S)N2` (stereo not given), the “activity change, negative = inhibition” value was -4.97% (inactive).

Consider `CC(=O)c1ccc(NC(=O)Nc2nnc(-c3ccncc3)s2)cc1`, for which the “activity change, negative = inhibition” value was 6.66% (inactive).

Regarding `O=C(/C=C/c1cccs1)Nc1cccc([S+](=O)([O-])Nc2ccccc2F)c1`, the Potency entry was “inactive”.

Consider `Cc1c(C(=O)OCC2CC2)[nH]c2c1C(=O)CC(c1ccco1)C2` (stereo not given), for which the “activity change, negative = inhibition” value was -14.1% (inactive).

Regarding `COc1cccc(NC(=O)C(OC(=O)CNC(=O)c2ccccc2)c2ccccc2)c1` (stereo not given), the “activity change, negative = inhibition” value was -0.934% (inactive).

Turning to `Cc1cc(C)n2ncc(C(=O)N3CCCC3)c2n1`, the “activity change, negative = inhibition” value was -8.67% (inactive).

With `COc1cc(O)c(C(CC(=O)N2CCCC(c3nc4ccccc4o3)C2)c2ccc3c(c2)OCO3)c(OC)c1` (stereo not given), the “activity change, negative = inhibition” value is -7.29% [at 228 µM] (inactive).

`COC(=O)c1ccccc1S(=O)(=O)Nc1ccc(OC)cc1`: the “activity change, negative = inhibition” value is -6.02% (inactive).

In the case of `O=[S+]([O-])(Nc1ccccc1)c1ccc(NCc2ccc(Cl)cc2O)cc1`, the “activity change, negative = inhibition” value is 1.97% (inactive).

With `Oc1ccc(CNc2ccccn2)c2cccnc12`, the “activity change, negative = inhibition” value is 5.13% (inactive).

As for `Cc1cccc(CNc2ncnc3ccc(-c4cccc(C)c4)cc23)c1`, the “activity change, negative = inhibition” value is 4.09% (inactive).

Take `O=C(Nc1ccc(Br)c(Br)c1)Nc1nnc(-c2cccnc2)s1`: the “activity change, negative = inhibition” value was 4.55% (inactive).

On to `CC(=O)Nc1ccccc1NC(=O)c1cnn2c(C)cc(C)nc12`, for which the “activity change, negative = inhibition” value was 0.0809% (inactive).

As to `COc1ccc(C2Nc3ccccc3C(=O)N2CCCN(C)C)cc1COc1ccc(NC(C)=O)cc1` (stereo not given), the “activity change, negative = inhibition” value was -0.487% (inactive).

As for `O=C1CN(S(=O)(=O)c2c(F)cccc2F)CCN1S(=O)(=O)c1ccc2c(c1)OCCO2`, the “activity change, negative = inhibition” value was 7.19% (inactive).

On to `N#CN1CCC(NC(=O)c2cccc(C(F)(F)F)c2)CC1`, for which the “activity change, negative = inhibition” value is -0.282% (inactive).

Regarding `Cc1ccc(NS(=O)(=O)c2ccc3c(c2)N(C)CCO3)cc1C`, the “activity change, negative = inhibition” value was -2.24% (inactive).

Take `Cc1cc(C)nc(NC(=S)N2CCN(c3ccc(Cl)cc3[N+](=O)[O-])CC2)c1`: the “activity change, negative = inhibition” value is -16.8% (inactive).

As to `NC(N)=NCCC[C@H](NC(=O)CNC(=O)c1ccccc1)C(=O)Nc1cc(C(F)(F)F)ccc1Cl`, the “activity change, negative = inhibition” value was 1.48% (inactive).

Consider `CCOc1ccc(CCNC(=O)c2cc3c(s2)CCC3)cc1OCC`, for which the “activity change, negative = inhibition” value is 19.4% (inactive).

As to `COc1ccc(C2Nc3ccccc3C(=O)N2Cc2ccco2)cc1CSc1c(C)cccc1C` (stereo not given), the “activity change, negative = inhibition” value is -4.02% (inactive).

With `COc1cc(O)c(C(CC(=O)N2CCC[C@H](C)C2)c2ccc3c(c2)OCO3)c(OC)c1` (stereo not given in full), the “activity change, negative = inhibition” value was -5.13% [at 228 µM] (inactive).

For the compound `Cc1ccc(S(=O)(=O)n2cc(C(=O)Nc3nc(-c4ccccc4)cs3)c3ccccc32)cc1`, the “activity change, negative = inhibition” value was -3.6% (inactive).

For `O=C(Cc1ccc(Cl)c(Cl)c1)Nc1ccc(S(=O)(=O)Nc2cccc(O)c2)cc1`, the “activity change, negative = inhibition” value was -14.6% (inactive).

For `O=C(O)c1ccc(O)c2ncc(N3CCCN(CCc4ccncc4)CC3)cc12`, the “activity change, negative = inhibition” value was -7.26% (inactive).

Regarding `COc1ccc(C(=O)Nc2ccc(-c3nc4ccccc4[nH]3)cc2)cc1C(F)(F)F`, the “activity change, negative = inhibition” value is 3.33% (inactive).

Take `Cc1ccc(C(=O)NCC(=O)OC(C(=O)Nc2cc(C(F)(F)F)ccc2Cl)c2ccccc2)cc1` (stereo not given): the “activity change, negative = inhibition” value is -2.74% (inactive).

`O=C(Nc1ccc(Cl)c(S(=O)(=O)N2CCOCC2)c1)c1ccc(S(=O)(=O)N2CCOCC2)cc1`: the “activity change, negative = inhibition” value was 1.09% (inactive).
